Experimental data: the supplement of paper PMC4466140

B1: unnamed (peptide)
chain: NHSRSLFSLPGNQQS
B2: unnamed (peptide)
chain: RRTRLRPPTPLSQLL

Target: AgAbp1
Test: SPOT peptide array binding signal intensity (averaged, normalized) (arbitrary units (background-subtracted, floor 0; scale differs between SH3 domains)); higher = stronger binding of the SH3 domain to the peptide
Method: (§1)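 GST-tagged SH3 domains from S. cerevisiae (Sc), A. gossypii (Ag), C. albicans (Ca) and S. pombe (Sp) were incubated at 10 ug/ml overnight at 4 C on cellulose SPOT membranes carrying 292 synthetic 15-mer peptides mined from the S. cerevisiae proteome (cysteines replaced by serines). Binding was detected with anti-GST antibody, HRP secondary and chemiluminescence, quantified with Genespotter, and reported as normalized spot intensities averaged over biological replicates.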

Binder	SPOT peptide array binding signal intensity
B1	31
B2	31.5

Target: AgBbc1
Test: as above
Method: as §1

Binder	SPOT peptide array binding signal intensity
B1	21.5
B2	145

Target: AgBem1-D1
Test: as above
Method: as §1

Binder	SPOT peptide array binding signal intensity
B1	96.5
B2	113

Target: AgBzz1-D1
Test: as above
Method: as §1

Binder	SPOT peptide array binding signal intensity
B1	38
B2	80.8

Target: AgBzz1-D2
Test: as above
Method: as §1

Binder	SPOT peptide array binding signal intensity
B1	20.5
B2	45.5

Target: AgCyk3
Test: as above
Method: as §1

Binder	SPOT peptide array binding signal intensity
B1	1
B2	1.5

Target: AgFus1
Test: as above
Method: as §1

Binder	SPOT peptide array binding signal intensity
B1	786
B2	1120

Target: AgHof1
Test: as above
Method: as §1

Binder	SPOT peptide array binding signal intensity
B1	58.8
B2	123

Target: AgHse1
Test: as above
Method: as §1

Binder	SPOT peptide array binding signal intensity
B1	2350
B2	866

Target: AgLsb1
Test: as above
Method: as §1

Binder	SPOT peptide array binding signal intensity
B1	246
B2	154

Target: AgLsb4
Test: as above
Method: as §1

Binder	SPOT peptide array binding signal intensity
B1	45
B2	100

Target: AgMyo5
Test: as above
Method: as §1

Binder	SPOT peptide array binding signal intensity
B1	44.5
B2	1.75

Target: AgNbp2
Test: as above
Method: as §1

Binder	SPOT peptide array binding signal intensity
B1	44
B2	204

Target: AgRvs167
Test: as above
Method: as §1

Binder	SPOT peptide array binding signal intensity
B1	14
B2	15.2

Target: AgSho1
Test: as above
Method: as §1

Binder	SPOT peptide array binding signal intensity
B1	64
B2	64

Target: AgSla1-D1-D2
Test: as above
Method: as §1

Binder	SPOT peptide array binding signal intensity
B1	58.5
B2	93

Target: AgSla1-D3
Test: as above
Method: as §1

Binder	SPOT peptide array binding signal intensity
B1	13.5
B2	5

Target: CaAbp1-D1
Test: as above
Method: as §1

Binder	SPOT peptide array binding signal intensity
B1	266
B2	218

Target: CaAbp1-D2
Test: as above
Method: as §1

Binder	SPOT peptide array binding signal intensity
B1	430
B2	133

Target: CaBbc1
Test: as above
Method: as §1

Binder	SPOT peptide array binding signal intensity
B1	111
B2	333

Target: CaBem1-D1
Test: as above
Method: as §1

Binder	SPOT peptide array binding signal intensity
B1	27
B2	192

Target: CaBzz1-D1
Test: as above
Method: as §1

Binder	SPOT peptide array binding signal intensity
B1	5.5
B2	233

Target: CaBzz1-D2
Test: as above
Method: as §1

Binder	SPOT peptide array binding signal intensity
B1	31
B2	76.8

Target: CaCyk3
Test: as above
Method: as §1

Binder	SPOT peptide array binding signal intensity
B1	1.5
B2	88.5

Target: CaFus1
Test: as above
Method: as §1

Binder	SPOT peptide array binding signal intensity
B1	1930
B2	1050

Target: CaHof1
Test: as above
Method: as §1

Binder	SPOT peptide array binding signal intensity
B1	0.25
B2	7.63e-06

Target: CaHse1
Test: as above
Method: as §1

Binder	SPOT peptide array binding signal intensity
B1	296
B2	60.6

Target: CaLsb1
Test: as above
Method: as §1

Binder	SPOT peptide array binding signal intensity
B1	2
B2	0.5

Target: CaLsb4
Test: as above
Method: as §1

Binder	SPOT peptide array binding signal intensity
B1	≤ 0
B2	307

Target: CaMyo5
Test: as above
Method: as §1

Binder	SPOT peptide array binding signal intensity
B1	85.2
B2	4

Target: CaNbp2
Test: as above
Method: as §1

Binder	SPOT peptide array binding signal intensity
B2	512

Target: CaRvs167
Test: as above
Method: as §1

Binder	SPOT peptide array binding signal intensity
B2	40.8

Target: CaRvs167-3
Test: as above
Method: as §1

Binder	SPOT peptide array binding signal intensity
B2	16.5

Target: CaSho1
Test: as above
Method: as §1

Binder	SPOT peptide array binding signal intensity
B2	526

Target: CaSla1-D1-D2
Test: as above
Method: as §1

Binder	SPOT peptide array binding signal intensity
B2	574

Target: CaSla1-D3
Test: as above
Method: as §1

Binder	SPOT peptide array binding signal intensity
B2	12.9

Target: ScAbp1
Test: as above
Method: as §1

Binder	SPOT peptide array binding signal intensity
B2	70.5

Target: ScBbc1
Test: as above
Method: as §1

Binder	SPOT peptide array binding signal intensity
B2	61.6

Target: ScBem1-D1
Test: as above
Method: as §1

Binder	SPOT peptide array binding signal intensity
B2	111

Target: ScBzz1-D1
Test: as above
Method: as §1

Binder	SPOT peptide array binding signal intensity
B2	42

Target: ScBzz1-D2
Test: as above
Method: as §1

Binder	SPOT peptide array binding signal intensity
B2	26.2

Target: ScCyk3
Test: as above
Method: as §1

Binder	SPOT peptide array binding signal intensity
B2	83.8

Target: ScFus1
Test: as above
Method: as §1

Binder	SPOT peptide array binding signal intensity
B2	722

Target: ScHof1
Test: as above
Method: as §1

Binder	SPOT peptide array binding signal intensity
B2	4.5

Target: ScHse1
Test: as above
Method: as §1

Binder	SPOT peptide array binding signal intensity
B2	1120

Target: ScLsb1
Test: as above
Method: as §1

Binder	SPOT peptide array binding signal intensity
B2	63

Target: ScLsb2
Test: as above
Method: as §1

Binder	SPOT peptide array binding signal intensity
B2	5.5

Target: ScLsb3
Test: as above
Method: as §1

Binder	SPOT peptide array binding signal intensity
B2	1130

Target: ScLsb4
Test: as above
Method: as §1

Binder	SPOT peptide array binding signal intensity
B2	37.8

Target: ScMyo3
Test: as above
Method: as §1

Binder	SPOT peptide array binding signal intensity
B2	≤ 0

Target: ScMyo5
Test: as above
Method: as §1

Binder	SPOT peptide array binding signal intensity
B2	4.12

Target: ScNbp2
Test: as above
Method: as §1

Binder	SPOT peptide array binding signal intensity
B2	727

Target: ScPex13
Test: as above
Method: as §1

Binder	SPOT peptide array binding signal intensity
B2	16.2

Target: ScRvs167
Test: as above
Method: as §1

Binder	SPOT peptide array binding signal intensity
B2	148

Target: ScSho1
Test: as above
Method: as §1

Binder	SPOT peptide array binding signal intensity
B2	1180

Target: ScSla1-D1-D2
Test: as above
Method: as §1

Binder	SPOT peptide array binding signal intensity
B2	2070

Target: ScSla1-D3
Test: as above
Method: as §1

Binder	SPOT peptide array binding signal intensity
B2	3.38

Target: SpAbp1-D1
Test: as above
Method: as §1

Binder	SPOT peptide array binding signal intensity
B2	20.5

Target: SpBbc1
Test: as above
Method: as §1

Binder	SPOT peptide array binding signal intensity
B2	14.8

Target: SpBzz1-D1
Test: as above
Method: as §1

Binder	SPOT peptide array binding signal intensity
B2	486

Target: SpBzz1-D2
Test: as above
Method: as §1

Binder	SPOT peptide array binding signal intensity
B2	≤ 0

Target: SpCyk3
Test: as above
Method: as §1

Binder	SPOT peptide array binding signal intensity
B2	4

Target: SpHof1
Test: as above
Method: as §1

Binder	SPOT peptide array binding signal intensity
B2	406

Target: SpHof1-2
Test: as above
Method: as §1

Binder	SPOT peptide array binding signal intensity
B2	61.6

Target: SpHof1-3
Test: as above
Method: as §1

Binder	SPOT peptide array binding signal intensity
B2	610

Target: SpHse1
Test: as above
Method: as §1

Binder	SPOT peptide array binding signal intensity
B2	460

Target: SpLsb1
Test: as above
Method: as §1

Binder	SPOT peptide array binding signal intensity
B2	87.8

Target: SpLsb4
Test: as above
Method: as §1

Binder	SPOT peptide array binding signal intensity
B2	615

Target: SpMyo1
Test: as above
Method: as §1

Binder	SPOT peptide array binding signal intensity
B2	12.1

Target: SpNbp2
Test: as above
Method: as §1

Binder	SPOT peptide array binding signal intensity
B2	184

Target: SpPex13
Test: as above
Method: as §1

Binder	SPOT peptide array binding signal intensity
B2	12.8

Target: SpRvs167
Test: as above
Method: as §1

Binder	SPOT peptide array binding signal intensity
B2	24.8

Target: SpSla1-D1-D2
Test: as above
Method: as §1

Binder	SPOT peptide array binding signal intensity
B2	53

Target: SpSla1-D3
Test: as above
Method: as §1

Binder	SPOT peptide array binding signal intensity
B2	8
